# FBW7 act: human FBW7 E3 ligase activation, primary screen; Q969H0; AlphaScreen FBW7–phospho-cyclin E peptide binding, activator screen; normalized activity (activation), % at 26.1 µM; 0.13% of 650,000 active; AID 1259310; in the data active = normalized activity above about 1.9%;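 note: purified mutant Fbw7 with reduced substrate affinity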
# MITF primary: blocks human microphthalmia-associated transcription factor; O75030; AlphaScreen MITF homodimerization, bead proximity signal; inhibition, % at 2.6 µM; 0.91% of 650,000 active; AID 1259374; in the data active = inhibition above about 50%;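 note: 0% = vehicle wells with protein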
# Target sequence (O75030 whole entry, looked up): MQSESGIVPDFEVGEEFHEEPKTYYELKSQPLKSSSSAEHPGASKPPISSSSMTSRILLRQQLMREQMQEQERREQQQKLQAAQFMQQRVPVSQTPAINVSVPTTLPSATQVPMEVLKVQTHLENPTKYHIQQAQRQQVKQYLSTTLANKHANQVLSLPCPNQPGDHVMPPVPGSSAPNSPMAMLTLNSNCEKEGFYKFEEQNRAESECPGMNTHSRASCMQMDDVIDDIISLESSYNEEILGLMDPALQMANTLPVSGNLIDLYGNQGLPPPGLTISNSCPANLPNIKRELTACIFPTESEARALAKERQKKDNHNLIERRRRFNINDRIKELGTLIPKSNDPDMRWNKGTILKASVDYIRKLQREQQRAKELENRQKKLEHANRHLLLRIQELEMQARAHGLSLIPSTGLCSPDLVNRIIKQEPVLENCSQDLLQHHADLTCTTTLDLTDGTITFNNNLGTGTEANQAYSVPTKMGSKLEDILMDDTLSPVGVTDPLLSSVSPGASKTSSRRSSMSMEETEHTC
# GPR151 ag: activates the human receptor GPR151. Q8TDV0. PathHunter beta-arrestin GPR151 cells, luminescence. activation, % at 11.2 µM. 1% of 650,000 active; in the data active = activation above about 4.9%;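 note: 0% = median of compound wells and 100% = cells with positive control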
# TEAD-YAP block: TEAD-YAP interaction inhibition; HEK-TIYL cells, TEAD-Gal4/YAP UAS-luciferase luminescence; inhibition, % at 9.12 µM; 1.4% of 640,000 active; in the data active = inhibition above about 32%;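 note: 0% = median of test compound wells and 100% = reference inhibitor wells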
# GPR151 conf act: confirmation of human GPR151 activators | GPR151 PathHunter beta-arrestin cells, luminescence, 90 min; % of EA-reagent control over plate median | AID 1508609 | shares compounds with GPR151 ag | 6,700 tested, under 10 active | activation, % at 11.2 µM;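 active = mean percent activation across replicates above the confirmation screen cutoff of 4.91%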
# GPR119 ag: counter-screen for GPR151 activators: effect on human GPR119 | shares compounds with GPR151 ag | GPR119 PathHunter beta-arrestin cells, luminescence, 90 min; 0 = compound-well median, 100 = enzyme-acceptor control | activation, % at 11.2 µM | 0.3% of 6,700 active;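 active = mean percent activation in the counterscreen above 29.09%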;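 note: counterscreen on off-target GPR119 to flag nonselective hits from the GPR151 activator screen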
# Numbers without * were called inactive; nt = not tested or not shown; ! = not confirmed by another sample. Rows were chosen to be rich in hits. Some 3.4% of all compounds tested hit in one or more screens of this group.
SMILES,FBW7 act,MITF primary,GPR151 ag,TEAD-YAP block,GPR151 conf act,GPR119 ag
CC(C)n1c(Nc2ccccc2)nc2c(NCCc3ccc(O)cc3)ncnc21,0,-1,6.1*,30,-1,-11
Cc1cc(C)c(S(=O)(=O)Nc2ccc(F)cc2)cc1C,0,10,0,-1,nt,nt
CCCCCn1c(SCc2cccc([N+](=O)[O-])c2)nc2cc(C(=O)NCC3CCCO3)ccc2c1=O (stereo unspecified),0,-13,-1,-2,nt,nt
COCCNc1c(-c2ccc(C)cc2)c(=O)c1=O,0,-3,3,-2,nt,nt
COc1ccccc1-c1nnc(NC(=O)CSC2=NCCS2)s1,0,4,5.6*,-7,1,5
CN1C(=O)S/C(=C\C=C\c2ccco2)C1=O,0,44,1,-20,nt,nt
CCOC(=O)N1CCN(C(=O)CNC(=O)c2nn(-c3ccc(OC)cc3OC)c(=O)c3ccccc23)CC1,0,3,5.3*,-11,0,10
COCCn1c(SCC(=O)N2CCCCCC2)nnc1-c1c[nH]c2ccccc12,0,-9,1,4,nt,nt
CCOc1ccc([N+](=O)[O-])cc1N1Cc2ccccc2C1=N,0,5,1,-4,nt,nt
CC(C)(Sc1cc(C(C)(C)C)c(O)c(C(C)(C)C)c1)Sc1cc(C(C)(C)C)c(O)c(C(C)(C)C)c1,0,2,11*!,-3,0,4
COc1ccc2ccccc2c1C1NC(=O)NC(C)=C1C(=O)Nc1ccc(F)cc1 (stereo unspecified),0,15,3,9,nt,nt
CCCC(=O)Nc1ccccc1NC(=O)Cc1ccc(OC)cc1,0,16,5.4*,0,0,-12
CS(=O)(=O)N1CCN(C(=O)c2ccc(Cl)cc2)CC1,0,15,7.8*,2,1,11
COc1ccccc1NC(=O)NCc1nc(N)n(C(=O)Nc2ccccc2OC)n1,0,-10,5.2*,3,0,5
CN1CCN(C(=O)c2ccc(-c3nc4ccc(C(=O)NCCOc5ccccc5)cc4s3)cc2)CC1,0,-8,5.3*,-24,2,3
COC(=O)c1sccc1N/N=C/c1c[nH]c2ccccc12,0,-5,-1,-66,nt,nt
CC1CCC(=NNc2nc3ccccc3[nH]2)CC1 (stereo unspecified),0,42,1,-20,nt,nt
C/C(=N/NC(=O)c1cccc(Cl)c1)c1ccc([N+](=O)[O-])o1,0,15,5.7*,-43,0,3
CC(C)OCCCNC(=O)C1CCN(S(=O)(=O)c2ccccc2)CC1,0,6,1,-1,nt,nt
Cc1cc(C)cc(C(=O)Nc2ccc3c(c2)CCCN3S(C)(=O)=O)c1,0,3,7.7*,-34,1,12
O=C(O)CN1C(=O)/C(=C/c2ccc(SCc3ccco3)o2)SC1=S,-1,40,1,2,nt,nt
CC1=C(C#N)C(c2ccc(C(C)C)cc2)C(C#N)=C(C)N1,0,-3,9.9*,4,0,11
Clc1ccc(COc2ccccc2CNn2cnnc2)cc1,0,7,0,5,nt,nt
CCc1ccccc1NC(=S)N(Cc1cccc(Br)c1)CC1CCC(C(=O)O)CC1 (stereo unspecified),0,2,7.9*,11,0,8
COc1ccc(-c2nc3ccccc3c(=O)n2OC(=O)c2ccc(C(C)(C)C)cc2)cc1OC,0,-3,-2,-14,nt,nt
NC(CCCCNC(=O)c1ccccc1)C(=O)O (stereo unspecified),0,7,5.0*,5,-1,-10
NC(CC(=O)O)C(=O)O (stereo unspecified),0,12,7.8*,-17,0,3
CCOC(=O)c1cnc2c(ccc3ccccc32)c1NCc1ccco1,1,-1,5.8*,-6,1,6
